# Results filed as inconclusive are left out. Unmarked numbers belong to inactive results. Active and inactive are the calls of the source. Calls follow the shape of the dose curve; as a rule, active = well fitted cell-killing curve with a large enough effect; inconclusive = small, poorly fitted or top-dose-only effect, or effect the other way; inactive = no such curve, though single readings can be large or run the other way.
# Assay: Quantitative High-Throughput drug screen in 47 multiple myeloma cell lines against the NCATS MIPE library collection: PE2_PLB cell viability assay (AID 1919869); also: nearly all actives have a fitted effect of over 35% in size;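 as to viability (% of control): 100% = DMSO-only wells and 0% = cell-free media-only wells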
# Conditions: PE2_PLB myeloma cells viability, ATP luminescence, 48 h; series mostly up to 45.8 µM; viability (% of control): at the top concentration
# How it was run: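 Inhibition of viability over 48 h was scored by ATP content (CellTiter-Glo) in 500-cell wells. Zero and full viability were defined by media-only and DMSO-only wells.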
# Potency is read from the fitted curve at half-maximal effect.
Compound,viability (% of control) [%],Potency
CC(N[C@H]1C[C@H]1c1ccccc1)c1ccc2c(c1)OCCO2 (some centres undefined),101,
C#CC1(O)CCC2C3CCC4=CC(=O)CCC4(C)C3CCC21C (centres undefined),99.6,
C[C@]12COC(=O)C[C@@H]1CC[C@@H]1[C@H]2CC[C@@]2(C)[C@H]1CC[C@]2(C)O,114,
CCOP(=O)(OCC)C(C)NC(=O)N(CCCl)N=O (centres undefined),121,
CSCC[C@@H](NC(=O)[C@@H](Cc1ccccc1)NC(=O)CNC(=O)CNC(=O)[C@@H](N)Cc1ccc(O)cc1)C(=O)O,119,
CCc1c(C(=O)C(N)=O)c2c(OCC(=O)O)cccc2n1Cc1ccccc1,130,
C=C[C@@H]1CN2CCC1C[C@H]2[C@H](O)c1ccnc2ccccc12 (some centres undefined),,20.9 µM (active)
CCN1CCN(C(=O)Cc2ccc(Nc3ncc(F)c(Nc4ccc(C(=O)Nc5ccccc5Cl)cc4)n3)cc2)CC1,,7.43 µM (active)
O=C(O)CNC(=O)c1c(O)c2ccccc2n(Cc2ccccc2)c1=O,116,

# Reference: PubChem BioAssay (NCATS)
